Compound activity as filed in PubChem BioAssay.
TTR transcr act = increases transthyretin transcription; SH-SY5Y TTR promoter Gaussia luciferase, luminescence; 100% = recombinant luciferase protein wells; activation, % at 16.7 µM; 92,000 tested, 1.3% active; AID 1117267;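 active = activation above the mean of all tested compounds plus 3 SD, cut at about 9.5% in these data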;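 note: cells exposed to compounds for one day before reading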
HuH7 TTR inh = HuH7 TTR transcription inhibition, counter-screen | shares compounds with TTR transcr act | HuH7 TTR promoter-Gaussia luciferase reporter, luminescence | inhibition, % at 16.7 µM | 1,100 tested, 4% active | AID 1117279;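 active = average inhibition above the solvent-only control wells' mean plus 3 SD, cut at about 15% in these data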;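 note: inhibitors lower well luminescence so higher value means more inhibition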
TTR act confirm = confirmation of human transthyretin transcription activators; shares compounds with TTR transcr act; SHSY5Y TTR promoter Gaussia luciferase, luminescence; 100% = purified Lucia enzyme wells, no cells; activation, % at 16.7 µM; 1,100 tested, under 10 active;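 active = mean activation above a set limit taken from the earlier primary screen, cut at about 11% in these data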
Of the large screens only hits and unclear results are named; the others gave an inactive call (follow-up assays come after a bar, where shown). This is one part of a sample in which hits are shown more often than they occur.

COc1cccc(C(=O)COc2ccccc2N2C(=O)C3C4C=CC(C4)C3C2=O)c1 (stereo not given)	none
Cc1noc(C)c1COC(=O)[C@@H](NC(=O)c1ccccc1)C(C)C	none
COC(=O)c1ccc(-c2nc(-c3ccc(Br)o3)no2)cc1	none
CCOC(=O)C1=C(C)NC(C)=C(C(=O)OCC)C1c1ccco1	none
C=CC(=O)NC1CCCCN(C(C)C)C1=O (stereo not given)	TTR transcr act 11.6 | HuH7 TTR inh inactive | TTR act confirm inactive
COC(=O)[C@]12C[C@H](CC(=O)N3CCN(C(=O)C4CC4)CC3)C(=O)N(Cc3ccc(Cl)cc3Cl)C1=C[C@H](C(C)(C)C)O[C@@H]2C	none
CCOC(=O)Cc1csc(NC(=O)CCC(=O)O)n1	none
CCOC(=O)C1=C(COC(=O)c2ccc([N+](=O)[O-])o2)NC(=O)NC1C (stereo not given)	none
CC[C@@]1(c2cccc(Cl)c2)C(=O)N(C(=O)OC(C)C)N1C(=O)OC(C)C	none
COc1cccc(C(=O)OCC(=O)N2CCc3ccccc32)c1OC	TTR transcr act 12 | HuH7 TTR inh inactive | TTR act confirm inactive
O=C(C1CCN(S(=O)(=O)c2cccs2)CC1)N1CCCC(C(F)(F)F)C1 (stereo not given)	none
O=C(CN1C(=O)C(=O)N(CCC2=CCCCC2)C1=O)Nc1ccc(F)cc1F	none
Cc1ccccc1-n1cnnc1SCC(=O)Nc1cccnc1Cl	none
CC(c1ccccc1)N1CC[C@H]2C=CC[C@@H](C(=O)Nc3cccc(Cl)c3)[C@H]2C1=O (stereo not given in full)	none
COc1ccc(-n2c(=O)c3c4c(sc3n3c(=S)[nH]nc23)CCC4)cc1	none
O=C(Nc1ccc2ncccc2c1)c1ccccc1	none
CCc1cccc(CC)c1-n1c(SCC(=O)N2CCCc3ccccc32)nc(O)cc1=O	none
Cc1ccc(C#CC[N+](C)(C)CC#Cc2ccccc2)cc1	none
COC(=O)[C@@]12CCCCC=C1N(CCc1ccc(Cl)cc1)C(=O)[C@H]2CC(=O)NCCc1ccccc1OC	none
Oc1ccc(Cl)cc1CNCc1ccc(F)c(F)c1	none
CCn1cnc2cc(NCc3cccc(OC)c3O)ccc21	none
C[C@H](CO)N1C[C@H](C)[C@H](CN(C)Cc2ccc(Oc3ccccc3)cc2)Oc2cc(Br)ccc2S1(=O)=O	TTR transcr act 13 | HuH7 TTR inh inactive | TTR act confirm inactive
CC1(C(=O)NS(=O)(=O)C2CC2)CCCN(C(=O)c2cc3ccccc3s2)C1 (stereo not given)	none
Cc1ccc(-c2[nH]c(-c3ccc(C(=O)O)cc3)nc2-c2ccccc2)cc1	TTR transcr act 12 | HuH7 TTR inh inactive | TTR act confirm inactive
COc1ccccc1C(=O)N1CCc2ccccc21	none
CC(Cc1ccccc1)N(C)C(=O)CN1C(=O)c2ccccc2C1=O (stereo not given)	none
Cc1cccc(NC(=O)CSCC(=O)N(C)Cc2c(F)cccc2Cl)c1	none
C=CC[C@@H](CC(=O)N[C@H](CO)Cc1ccccc1)C(=O)N[C@@H](C)COC(=O)[C@@H](CC=C)Cc1ccc(F)cc1	none
COc1cc(-c2n[nH]c(=S)n2-c2ccccc2C(F)(F)F)cc(OC)c1OC	TTR transcr act 9.9 | HuH7 TTR inh inactive | TTR act confirm inactive
C=CCC[C@@H](Cc1ccc(F)cc1)C(=O)OC[C@@H](Cc1ccccc1)NC(=O)[C@H](CC=C)CC(=O)NCCO	none
CCn1c(=O)cc(SCC(=O)Nc2cccc(C)n2)c2ccccc21	none
CCCCNC(=O)COCc1cc(-c2ccc3c(c2)OCO3)on1	none
Cc1cccc(Cl)c1-n1nnnc1C1(C)CSCC(=O)N1Cc1ccc(F)cc1 (stereo not given)	none
CCC(C)[C@H](NC(=O)[C@H](Cc1ccccc1)NC(=O)OC(C)(C)C)C(=O)NCc1ccccc1Br (stereo not given in full)	none
CCOC(=O)CSc1nc(-c2ccncc2)ccc1C#N	TTR transcr act 24 | HuH7 TTR inh inactive | TTR act confirm inactive
CC(C)N1CCCCC(NC(=O)c2ccccc2)C1=O (stereo not given)	none
N#Cc1ccc(-c2cccnc2)nc1SCC(N)=O	none
Cc1cc(NC(=O)CSCC(=O)N(C)Cc2ccc(F)cc2)no1	TTR transcr act 13 | HuH7 TTR inh inactive | TTR act confirm inactive
CC(C)c1ccc(NC(=O)O[C@@H]2CC[C@@]34CCCN3C(=O)CCC[C@H]4C2)cc1	none
Cc1cccc(NC(=O)CCCSc2nc3ccccc3[nH]2)c1	none
Cn1c(=O)c2c(ncn2CC(O)CNc2ccc(F)cc2)n(C)c1=O (stereo not given)	TTR transcr act 15.6 | HuH7 TTR inh inactive | TTR act confirm inactive
c1ccc(-c2cccc(CNc3nc(-c4ccccn4)nnc3-c3ccccc3)c2)cc1	none
O=C(CNC(=O)c1ccccc1)OC1CCCCC1	none
Cc1ccc(CNC(=O)c2cccnc2)cc1	none
c1nc(NC[C@@H]2CCCO2)c2cc(-c3ccc4c(c3)OCO4)ccc2n1	none
Cc1cc(C)c2c(N)c(C(=O)c3ccccc3Cl)sc2n1	none
CCN1C(=O)c2cccc3c(S(=O)(=O)N4CCC(C)CC4)ccc1c23	none
COc1ccc(-c2cccc3c2NC(=O)C3=O)cc1OC	none
COc1cc(/C=C/C(=O)O)cc(S(=O)(=O)NCC2CCCO2)c1OC (stereo not given)	TTR transcr act 22 | HuH7 TTR inh inactive | TTR act confirm inactive
COC(=O)/C=C1\OCc2ccccc21	none
COC[C@@H]1CCCN1c1ccc2c(c1)OCCCN(C1CC1)S2(=O)=O	none
Cc1[nH]c2c(ccc3cccnc32)c1C	TTR transcr act 12 | HuH7 TTR inh inactive | TTR act confirm inactive
S=C(NC1CCCC1)N1CCN(c2ccccn2)CC1	none
CCC(=O)N(c1nnc(SCC(=O)NN2C(=O)NC3(CCC(C)CC3)C2=O)s1)C1CC1 (stereo not given)	none
Cc1ccc(C(C)C)c(OCC(=O)OCC(=O)c2c(N)n(C)c(=O)n(C)c2=O)c1	none
S=C(Nc1ccc(Cl)c(Cl)c1)Nc1nnc(-c2ccncc2)s1	none
Cc1cc(C)c2c(=O)[nH]c(SCc3ccccc3C)nc2n1	none
COc1ccc(/C=N/n2c(C)nnc2C)c(OC)c1OC	TTR transcr act 10 | HuH7 TTR inh inactive | TTR act confirm inactive
COC(=O)[C@@]12CCCCC=C1N(CCc1ccc(Cl)cc1)C(=O)[C@H]2CC(=O)NCc1cccc2ccccc12	none
O=C(NC1CCCCC1)OC[C@@H]1CSCCS(=O)(=O)N1	none
Cc1ccc(C2CC(c3ccccc3)=NN2C(=S)Nc2ccccc2)o1 (stereo not given)	TTR transcr act 11 | HuH7 TTR inh 25 | TTR act confirm inactive
O=C(COC(=O)C1CCC(=O)N1)Nc1ccccc1OC(F)F (stereo not given)	none
COCC(=O)Nc1nnc(-c2cccs2)s1	none
CC(C)(C)c1csc(CS(=O)(=O)c2ccccn2)n1	none
c1ccc(-c2nc3c(ccc4ccccc43)[nH]2)nc1	none
